Tau fibril FP: tau fibrillization inhibition (FP); P10636; K18 P301L tau heparin fibrillization, Alexa594 FP, 6 h; Potency, µM (series often up to 57.7 µM), inactives show at the top dose activity, negative = inhibition, usual class: inhibitors; hit rate 0.39% among 280,000; note: potency is the fitted concentration of half-maximal effect; nearly all actives have a fitted effect of over 55% in size
Target sequence (P10636 561-689 P618L limits assumed): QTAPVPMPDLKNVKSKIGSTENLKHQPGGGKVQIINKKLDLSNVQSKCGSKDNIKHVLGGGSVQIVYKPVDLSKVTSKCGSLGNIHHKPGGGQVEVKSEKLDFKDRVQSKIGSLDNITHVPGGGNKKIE
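K18 P301L tau (15 uM unlabeled/0.24 uM Alexa 594-labeled, final) + compound + heparin 20 uM final; 100 mM NaOAc pH 7; 6 hr 37 C; ThT 30 uM final added, 1 hr RT; FP ex 555/em 632 nm.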
Tau ThT inhib: tau fibrillization inhibition (ThT binding). P10636. recombinant tau K18 P301L, heparin-induced fibrillization, ThT fluorescence. Potency, µM (top dose mostly 57.4 µM), for the others: at the top dose activity, negative = inhibition, hits mostly inhibitors. hit rate 2.1% among 270,000. AID 1460; note: potency is the fitted concentration of half-maximal effect; nearly all actives have a fitted effect of over 55% in size
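Using a mix of unlabeled (15 uM) and Alexa 594-labeled (0.24 uM) tau K18 P301L, heparin-triggered fibrillization over 6 hr at 37 C was scored by ThT fluorescence.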
USP1-UAF1 inh: inhibitors of human USP1/UAF1 deubiquitinase; recombinant USP1/UAF1, Ub-Rhodamine cleavage fluorescence; hit rate 0.23% among 390,000; AID 743255; Potency, µM (highest dose often 57.1 µM), without a hit: at the top dose activity change, negative = inhibition, most hits filed as inhibitors; O94782; note: potency is the fitted concentration of half-maximal effect; nearly all actives have a fitted effect of over 60% in size
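In this screen, compounds sit with the deubiquitinase complex (1nM) for 15 min at room temperature before Ub-Rho is added at 150nM final. Fluorescence rise is then followed for 6 reads every 60 seconds.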
Coupling enz: inhibits coupling enzyme system, counter-screen for aldolase hits; coupling enzyme system counterscreen, AmpLite Red fluorescence; activity change, negative = inhibition, % at 58.2 µM, hits read low; hit rate 0.67% among 290,000; in the data active = activity change below about -30%
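Coupling enzymes only (glyceraldehyde-3-phosphate) + compound, at 57.5 uM final, 10 min RT; add substrate/coupling/AmpLite Red mix, 20 min RT; fluorescence ex 525/em 598 nm. Actives flag coupling-system interference.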
Tau fluor cs: counter-screen for tau fibril formation inhibitors; hit rate 0.93% among 280,000; tau K18 P301L (four-repeat tau fragment) Alexa594 fluorescence, heparin fibrillization; Potency, µM (doses to about 57.7 µM), for inactives: at the top dose activity change, negative = decrease; note: potency is the fitted concentration of half-maximal effect; nearly all actives have a fitted effect of over 55% in size
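Human K18 P301L tau (15 uM unlabeled plus 0.24 uM Alexa 594-labeled, final) in 100 mM sodium acetate pH 7 was mixed with compound and 20 uM heparin and incubated 6 hr at 37 C.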
The depositor's hits bear a star; ? = inconclusive; . = no result given; [ ] = remark or other dose. Sampled rows, rich in hits. Any-hit rate of the full collection: about 2.3%. Unless noted, calls come from the whole dose curve; as a rule, active = well fitted curve in the direction sought with a large enough effect; inconclusive = small, poorly fitted or top-dose-only effect, or another doubt; inactive = no such curve, though single readings can be large; an effect the other way counts as inactive or inconclusive. % is set by controls: 0 for no effect and ±100 for the full control effect.

SMILES | Tau fibril FP | Tau ThT inhib | USP1-UAF1 inh | Coupling enz | Tau fluor cs
Clc1nssc1=Nc1ccc(Br)cc1 | ? | 13µM* | -36% | 2 | -25%
CCOc1ccc(NC(=O)Nc2ccc3snnc3c2)cc1 | ? | -6% | -25% | . | 5µM*[quencher]
COc1ccc(OCC(=O)NC(Cc2c[nH]c3ccccc23)C(=O)O)cc1 (configuration not stated) | 3% | -2% | 6% | . | 2%
O=C(Cc1ccccc1)N(Cc1cccnc1)c1nc2ccc(F)cc2s1 | -6% | -1% | -19% | . | -20%
Cc1nc(NC(=O)c2ccccc2)sc1-c1csc(Nc2cccc(Cl)c2)n1 | ? | 7.9µM* | . | 0 | 11µM*[quencher]
Cc1ccc([N+](=O)[O-])cc1-c1ccc(/C=C(\C#N)c2[nH]nc(N)c2C#N)o1 | ? | 8.9µM* | -17% | -1 | ?
Cc1nc(NCc2ccco2)c2c(C)c(C)sc2n1 | -4% | -9% | -12% | 1 | -9%
Cc1cc(N2CCN(C)CC2)nc2ccc(NC(=O)Nc3ccccc3)cc12 | ? | ? | -36% | . | 18µM*[quencher]
Cc1ccsc1C(=O)OCc1nc2ccccc2c(=O)[nH]1 | 9% | -12% | -9% | -35* | -9%
CCC(=O)c1ccc(OCC(=O)OCc2csc(CC(=O)Nc3ccccc3C)n2)cc1 | . | . | -11% | . | .
Oc1ccc(NC(=S)N=Nc2c(O)[nH]c3ccc(Br)cc23)cc1 | -2% | 5µM* | -17% | 3 | 16µM*[quencher]
CC(C)(C)c1ccc2c(c1)C(=O)c1ccccc1C2=O | 6% | -12% | -22% | 6 | -29%
COc1ccc(CN2C(=O)N(c3ccc(F)cc3)C(=O)C2CC(=O)Nc2ccccc2)cc1 (configuration not stated) | -13% | 3% | -2% | . | -18%
COc1ccc2nc(-c3ccc(N(C)C)cc3)sc2c1 | . | . | . | -2 | .
COc1cccc2c1C(=O)C=C(C)C2=O | ? | 7.1µM* | ? | -39* | 7.1µM*[quencher]
CCOc1ccc2nc3cc(N)ccc3c(N)c2c1 | ? | 7.1µM* | . | -26 | 13µM*[quencher]
CC1CN(c2ccc([N+](=O)[O-])c(NCCOc3ccccc3)c2)CCN1 (configuration not stated) | -9% | ? | -13% | 0 | -17%
COc1c(OC(C)=O)ccc(/C=C/c2ccc3ccccc3n2)c1[N+](=O)[O-] | ? | 10µM* | -21% | 1 | 16µM*[quencher]
COc1ccc(N2CCN(C(=O)NCc3noc4ccccc34)CC2)cc1 | 4% | -10% | -4% | . | -22%
CCCCNC(=O)CC1Nc2cc(C)c(C)cc2NC1=O (configuration not stated) | -2% | ? | ? | . | -3%
COc1ccc2[nH]c(=O)c(CN(C(=O)c3cccc(Cl)c3)c3ccccc3OC)cc2c1 | -11% | -13% | -7% | . | -13%
O=C(COc1ccccc1F)Nc1nnc(SCc2cc(=O)c3ccccc3[nH]2)s1 | -5% | -10% | -9% | . | -3%
Cc1cc(N2CCN(C)CC2)nc2ccc(NC(=O)c3ccccc3F)cc12 | -2% | ? | -22% | 1 | ?
Nc1n[nH]c(=S)n1/N=C1/C(=O)Nc2ccccc21 | ? | 18µM* | -17% | -6 | -25%
O=C(Cn1c(SCC(=O)Nc2ccc(F)cc2)nc2ccccc21)NCc1ccc(Cl)cc1 | -10% | -8% | -10% | . | ?
O=C1C(=Cc2ccc(Br)o2)C(=O)c2ccccc21 | ? | 6.3µM* | -18% | 1 | ?
CCC(C)(C(=O)NC1CCCC1)N(Cc1cccs1)C(=O)c1ccc2c(c1)OCO2 (configuration not stated) | 0% | 3% | -5% | 4 | 6%
C=CCCC(=O)Nc1nc(C)c(-c2csc(Nc3ccccc3OC)n2)s1 | ? | 7.1µM* | -19% | -4 | 13µM*[quencher]
